Data on 20 molecules can be found in PubChem BioAssay (NCATS).

Inconclusive results are not listed. Unmarked numbers belong to inactive results. The source made the active and inactive calls. The call rests on the fitted dose curve; in most records, active means well fitted inhibition curve with a large enough effect; inconclusive means small, poorly fitted or top-dose-only effect; inactive means flat fitted curve, though single readings scatter.

What all share (assay): Cytotoxic Profiling of Annotated Libraries Using Quantitative High-Throughput Screening (AID 1296008); further: nearly all actives have a fitted effect of over 60% in size
What all share (conditions): Five cell lines viability, CellTiter-Glo ATP luminescence, 48-72 h; max response: hits give low values
A general note: ATP-based viability assays read luminescence as a measure of living cells.

The test system of one assay is HaCat. In short, it runs like this: (§1)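 Compounds were pin-transferred onto cells and incubated 48 or 72 hr at 37 degree Celsius, 95% humidity. CellTiter-Glo was added, plates sat 10 min at room temperature, then ATP-coupled luminescence was imaged as the viability read-out.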
For another assay, the system named is KB-3-1. In short, it runs like this: as §1
The next assay concerns NIH3T3. In short, it runs like this: as §1
On the % scale 0 is the no-effect control and ±100 the full control effect; potency means the concentration at half of the fitted maximal effect.

`COc1cc(N2CCOCC2)ccc1Nc1ncc(Cl)c(Nc2ccccc2NS(C)(=O)=O)n1`: the values for the Potency in the assay on HaCat, with KB-3-1 and in the assay with NIH3T3 were 4610 nM (active), 2310 nM (active) and 6510 nM (active), respectively.
On to `Cc1c(CN2CCN(C(=O)C(C)O)CC2)sc2c(N3CCOCC3)nc(-c3cnc(N)nc3)nc12` (stereo not given), for which the Potency is 2310 nM (active) with HaCat, 580 nM (active) in the assay on KB-3-1 and 1300 nM (active) in the assay on NIH3T3.
As to `CCn1cc(NC(=S)Nc2cc(Cl)ccc2OC)c(C(N)=O)n1`, the max response in the assay on HaCat is -0.793%; in the assay on NIH3T3, -1.95%. Further, the call with KB-3-1 was inactive.
As to `CC(C)c1c2cc(-c3ccnc(NC4CCC(NC5CCOCC5)CC4)n3)ccc2nn1C` (stereo not given), the Potency was 1640 nM (active) with HaCat, 231 nM (active) in the assay on KB-3-1 and 1030 nM (active) in the assay on NIH3T3.
Take `CC(Oc1ccc2[nH]nc(/C=C/c3cnn(CCO)c3)c2c1)c1c(Cl)cncc1Cl` (stereo not given): the Potency in the assay on HaCat is 2060 nM (active); in the assay on KB-3-1, 291 nM (active); in the assay with NIH3T3 it was 517 nM (active).
The corresponding values for `CC(C)c1cc(CNc2nc(Nc3cc(C4CC4)[nH]n3)cc(N3CCN(C)CC3)n2)on1` are 2310 nM (active), 146 nM (active) and 461 nM (active).
Turning to `CC1(C)CC[C@]2(C(=O)OC3OC(CO)C(O)C(O)C3O)CC[C@]3(C)C(=CCC4[C@@]5(C)CC[C@H](OC6OC(C(=O)O)C(O)C(OC7OC(CO)C(O)C(O)C7O)C6O)C(C)(C)C5CC[C@]43C)C2C1` (stereo not given in full), the max response in the assay on HaCat is -1.22%; in the assay on KB-3-1, -3.39%; with NIH3T3, 0.867%.
Turning to `NCCCNc1ccc(Nc2nccc(Nc3cc(C4CC4)[nH]n3)n2)cc1`, the values for the Potency in the assay with HaCat, in the assay with KB-3-1 and in the assay on NIH3T3 were 4610 nM (active), 820 nM (active) and 5800 nM (active), respectively.
`C[C@H]1CC[C@@H]2N(C1)C[C@@H]1[C@H]([C@@H](O)[C@H](O)[C@]3(O)[C@H]1C[C@@]14OC5(O)[C@@H](C[C@@H](O)[C@@H]31)[C@]4(C)CC[C@@H]5O)[C@]2(C)O`: the max response in the assay with HaCat was -17.6%; in the assay with NIH3T3, 0.156%. Besides, the call in the assay with KB-3-1 was inactive.
`CC(C)(C)NS(=O)(=O)c1cncc(-c2cc(F)c3nc(N)nn3c2)c1`: the max response was -25.2% in the assay on HaCat and 3.5% with NIH3T3. The result in the assay on KB-3-1 was inactive.
For the molecule `O=C(Nc1ccccc1)N1CCN(Cc2ccc3ccccc3n2)CC1`, the max response in the assay with HaCat is -4.72%; in the assay on KB-3-1 it was -4.71%; in the assay with NIH3T3 it was 1.66%.
For `COc1cc2oc(-c3ccc(O)cc3O)cc2c(OC)c1CC=C(C)C`, the max response is -6.75% with HaCat, -1.08% with KB-3-1 and 2.22% in the assay on NIH3T3.
The corresponding values for `CCOc1ccc2nc(SCCN3CCOCC3)[nH]c2c1` are 4.78%, -9.7% and 0.835%.
Consider `O=C(Nc1ccn[nH]1)c1c(F)cccc1F`, for which the values for the max response in the assay on HaCat and in the assay on NIH3T3 were -3.04% and 3.6%, respectively. Also, in the assay with KB-3-1, the result was inactive.
Take `O=C(NCc1cccc(O)c1)c1cc2cc(F)ccc2[nH]1`: the max response with HaCat was -7.37%; in the assay on KB-3-1, -5.86%; with NIH3T3 it was -0.959%.
Take `CC(=O)OC1C[C@@]2(C)[C@@H](CC[C@@H](C)[C@]23Cc2c(O)cc4c(c2O3)CNC4=O)C(C)(C)[C@@H]1O` (stereo not given in full): the max response in the assay with HaCat is 4.03%; in the assay with NIH3T3, 1.15%. Also, the outcome in the assay with KB-3-1 was inactive.
Take `CCC(COC)n1nnc2c(Nc3ccc(OC)cc3C)nc(C)cc21` (stereo not given): the results for the max response with HaCat, in the assay with KB-3-1 and in the assay with NIH3T3 were -0.414%, 6.85% and 2.01%, respectively.
Turning to `OC[C@H]1O[C@@H](OCCc2ccccc2)[C@H](O[C@@H]2OC[C@](O)(CO)[C@H]2O)[C@@H](O)[C@@H]1O`, the values for the max response in the assay on HaCat and in the assay with NIH3T3 were 0.135% and 1.81%, respectively. The molecule was called inactive in the assay with KB-3-1.
Turning to `O=C(Nc1ccc(S(=O)(=O)Nc2nccs2)cc1)C(c1ccccc1)c1ccccc1`, the max response in the assay with HaCat was -1.59%; with KB-3-1 it was 5.78%; in the assay with NIH3T3, 3.11%.
On to `C[C@@H]1O[C@@H](O[C@H]2[C@@H](OC(=O)[C@]34CCC(C)(C)CC3C3=CCC5[C@@]6(C)C[C@H](O)[C@H](O[C@@H]7O[C@H](C(=O)O)[C@@H](O)[C@H](O)[C@H]7O)[C@@](C)(C(=O)O)C6CC[C@@]5(C)[C@]3(C)CC4)OC[C@H](O)[C@@H]2O)[C@H](O)[C@H](O)[C@H]1O[C@@H]1OC[C@@H](O)[C@H](O)[C@H]1O` (stereo not given in full), for which the max response in the assay on HaCat is -1.2%; in the assay on NIH3T3, -0.698%. Also, the molecule was called inactive in the assay with KB-3-1.
